Laboratory results reported in PubChem BioAssay (EPA / NIEHS).
Several values for one entry are separate records, joined by “and”; a condition that tells them apart may be missing. Equal entries are not always repeated. Inconclusive results are not listed. Some structures have more than one record in an assay (separate samples or runs), and their calls can disagree. Activity calls are given as the source filed them. Rule for the calls: active = hit-call score of the fitted dose curve at least 0.9, where 1 is the maximum; inconclusive = response in the unintended direction; inactive = score below 0.9.

test system: not listed separately; test: TOX21_p53_BLA_p3_viability: Viability Assessment in the Tox21 HCT-116 p53 Agonism Beta-lactamase Assay, Phase 3 (AID 2283593);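 note: cells exposed to compound for 16 h before reading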
Outline: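 Cellular ATP was quantified by CellTiter-Glo luminescence, read after 30 min at room temperature. Beforehand, HCT116 cells (4000/well) received compound 5 h post-seeding, 217-fold diluted from DMSO, then incubated 16 h at 37C.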

Row | Compound | outcome | AC50
1 | O=[N+]([O-])c1ccc(F)c(Cl)c1 | inactive | 
2 | Clc1ccnc(Cl)n1 | inactive | 
3 | C=C(C)C(=O)OC(C)C | inactive | 
4 | CCc1nn(CCCN2CCN(c3cccc(Cl)c3)CC2)c(=O)n1CCOc1ccccc1 | inactive | 18.9 µM (active)
5 | Nc1cc(C(=O)O)ccc1Cl | inactive | 
6 | COC(=O)C[C@](O)(CCCC(C)(C)O)C(=O)O[C@@H]1C(OC)=CC23CCCN2CCc2cc4c(cc2[C@H]13)OCO4 (stereo not given in full) | inactive | 
7 | COC(=O)C1=C(C)NC(C)=C(C(=O)OC)C1c1ccccc1[N+](=O)[O-] | inactive | 38.3 µM (active)
8 | COC1[C@@H](O[C@@H]2O[C@H](C)[C@@H](O[C@H]3C[C@@](C)(O)[C@H](OC(=O)CC(C)C)[C@H](C)O3)[C@H](N(C)C)[C@H]2O)[C@@H](CC=O)C[C@@H](C)[C@@H](O)/C=C/C=C/C[C@@H](C)OC(=O)C[C@H]1OC(C)=O (stereo not given in full) | inactive | 
9 | C[C@H](N)[C@H](O)c1cccc(O)c1 | inactive | 

target: Cellular tumor antigen p53 (Homo sapiens) (UniProt P04637); test: TOX21_p53_BLA_p3_ratio: Tox21 HCT-116 p53 Agonism Beta-lactamase Assay, Ratio, Phase 3 (AID 2283596)
Sequence (P04637 whole entry, looked up): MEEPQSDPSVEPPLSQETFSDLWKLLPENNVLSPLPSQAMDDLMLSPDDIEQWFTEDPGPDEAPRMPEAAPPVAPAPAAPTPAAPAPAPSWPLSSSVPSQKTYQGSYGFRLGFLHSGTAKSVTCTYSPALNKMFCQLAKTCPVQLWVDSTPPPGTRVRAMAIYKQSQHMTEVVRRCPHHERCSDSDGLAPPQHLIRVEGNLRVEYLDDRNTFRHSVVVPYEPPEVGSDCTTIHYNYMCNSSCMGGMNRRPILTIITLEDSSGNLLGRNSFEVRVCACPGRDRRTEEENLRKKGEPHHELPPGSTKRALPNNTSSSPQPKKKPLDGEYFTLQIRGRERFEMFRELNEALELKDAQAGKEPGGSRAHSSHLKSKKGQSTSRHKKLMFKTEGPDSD
Outline: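 Cells were seeded at 4000/well, rested 5 h at 37C, then dosed with DMSO compound solutions (217-fold dilution) for 16 h. CCF4-AM substrate was loaded for 2 h at room temperature, and the 460/530 nm emission ratio was fitted for gain of signal versus DMSO.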

Row | Compound | outcome | AC50
10 | CCc1nn(CCCN2CCN(c3cccc(Cl)c3)CC2)c(=O)n1CCOc1ccccc1 | inactive | 
11 | COC(=O)C[C@](O)(CCCC(C)(C)O)C(=O)O[C@@H]1C(OC)=CC23CCCN2CCc2cc4c(cc2[C@H]13)OCO4 (stereo not given in full) |  | 45.4 nM (active) and 43.1 nM (active)
12 | COC(=O)C1=C(C)NC(C)=C(C(=O)OC)C1c1ccccc1[N+](=O)[O-] | inactive | 
13 | COC1[C@@H](O[C@@H]2O[C@H](C)[C@@H](O[C@H]3C[C@@](C)(O)[C@H](OC(=O)CC(C)C)[C@H](C)O3)[C@H](N(C)C)[C@H]2O)[C@@H](CC=O)C[C@@H](C)[C@@H](O)/C=C/C=C/C[C@@H](C)OC(=O)C[C@H]1OC(C)=O (stereo not given in full) | inactive | 

test system: not listed separately; test: TOX21_p53_BLA_p4_viability: Viability Assessment in the Tox21 HCT-116 p53 Agonism Beta-lactamase Assay, Phase 4 (AID 2283597);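 note: hits lower the luminescence signal meaning cytotoxicity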
Outline: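 ATP content by CellTiter-Glo luminescence, 30 min RT, read after the beta-lactamase ratio step. Cells: HCT116, 4000/well, compound added after 5 h, exposure 16 h at 37C. Signal loss = reduced viability.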

Row | Compound | AC50 | outcome
14 | CCc1nn(CCCN2CCN(c3cccc(Cl)c3)CC2)c(=O)n1CCOc1ccccc1 | 23 µM (active) and 14.9 µM (active) | 
15 | COC(=O)C[C@](O)(CCCC(C)(C)O)C(=O)O[C@@H]1C(OC)=CC23CCCN2CCc2cc4c(cc2[C@H]13)OCO4 (stereo not given in full) | 14 nM (active) | 
16 | COC(=O)C1=C(C)NC(C)=C(C(=O)OC)C1c1ccccc1[N+](=O)[O-] |  | inactive

target: Cellular tumor antigen p53 (Homo sapiens) (UniProt P04637); test: TOX21_p53_BLA_p5_ratio: Tox21 HCT-116 p53 Agonism Beta-lactamase Assay, Ratio, Phase 5 (AID 2283599)
Outline: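 Beta-lactamase reporter ratio (blue 460 nm over green 530 nm, 405 nm excitation) after 2 h CCF4-AM loading, in HCT-116 cells exposed 16 h at 37 C to compounds pinned at 217-fold dilution. Increases relative to DMSO baseline scored.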

Row | Compound | outcome | AC50
17 | CSc1ccc(C(=O)c2[nH]c(=O)[nH]c2C)cc1 | inactive | 
18 | CCOC(=O)O[C@]1(C(=O)COC(=O)CC)CC[C@H]2[C@@H]3CCC4=CC(=O)C=C[C@]4(C)[C@H]3[C@@H](O)C[C@@]21C | inactive | 
19 | CC(=O)Nc1ccc(OC(C)=O)cc1 | inactive | 
20 | OC[C@H]1O[C@@H](O[C@@H]2[C@@H](CO)O[C@](O)(CO)[C@H]2O)[C@H](O)[C@@H](O)[C@H]1O | inactive | 
21 | CC1(C)[C@@H](OC(=O)CCC(=O)O)CC[C@]2(C)[C@H]3C(=O)C=C4[C@@H]5C[C@@](C)(C(=O)O)CC[C@]5(C)CC[C@@]4(C)[C@]3(C)CC[C@@H]12 | inactive | 
22 | CCc1nn(CCCN2CCN(c3cccc(Cl)c3)CC2)c(=O)n1CCOc1ccccc1 | inactive | 
23 | O=C1C=CCCC1 | inactive | 
24 | COC(=O)C[C@](O)(CCCC(C)(C)O)C(=O)O[C@@H]1C(OC)=CC23CCCN2CCc2cc4c(cc2[C@H]13)OCO4 (stereo not given in full) | inactive | 0.0379 µM (active)
25 | CCCCCCCCCC#N | inactive | 
26 | CN1C(C)(C)CCCC1(C)C | inactive | 
27 | COC(=O)C1=C(C)NC(C)=C(C(=O)OC)C1c1ccccc1[N+](=O)[O-] | inactive | 
28 | Oc1ccc(-c2ccc(O)cc2)cc1 | inactive | 
29 | CC(=O)O[C@H]1C[C@@H]2CC[C@@H]3[C@H](CC[C@@]4(C)[C@H]3C[C@H](N3CC[N+](C)(C)CC3)[C@@H]4OC(C)=O)[C@@]2(C)C[C@@H]1N1CC[N+](C)(C)CC1 | inactive | 
30 | C[C@@H](CN(C)C)CN1c2ccccc2Sc2ccccc21 | inactive | 
31 | CCC(O)C(C)(C)C (stereo not given) | inactive | 
32 | COC(=O)C(CN)c1c[nH]c2ccc(OC)cc12 (stereo not given) | inactive | 
33 | CC(C)CNCC(C)C | inactive | 
34 | CCOC(=O)COc1ccc2c(C)c(CCN(CC)CC)c(=O)oc2c1Cl | inactive | 
35 | CCCCC(=O)N(C)C | inactive | 
36 | CCCCCCCC/C=C\CCCCCCCCCCCC(=O)O | inactive | 

test system: not listed separately; test: TOX21_p53_BLA_p5_viability: Viability Assessment in the Tox21 HCT-116 p53 Agonism Beta-lactamase Assay, Phase 5 (AID 2283600)
Outline: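 ATP luminescence (CellTiter-Glo, 30 min, RT) served as the viability read-out, with loss of signal indicating cytotoxicity. Compounds in DMSO were pinned at a 217-fold dilution onto 4000 cells/well and incubated 16 h, 37C.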

Row | Compound | outcome
37 | CSc1ccc(C(=O)c2[nH]c(=O)[nH]c2C)cc1 | inactive
38 | CCOC(=O)O[C@]1(C(=O)COC(=O)CC)CC[C@H]2[C@@H]3CCC4=CC(=O)C=C[C@]4(C)[C@H]3[C@@H](O)C[C@@]21C | inactive
39 | NS(=O)(=O)c1cc(C(=O)O)cc(N2CCCC2)c1Oc1ccccc1 | inactive
40 | CC(=O)Nc1ccc(OC(C)=O)cc1 | inactive
41 | OC[C@H]1O[C@@H](O[C@@H]2[C@@H](CO)O[C@](O)(CO)[C@H]2O)[C@H](O)[C@@H](O)[C@H]1O | inactive
42 | CCOC(=O)CC(C)=O | inactive
43 | CC1(C)[C@@H](OC(=O)CCC(=O)O)CC[C@]2(C)[C@H]3C(=O)C=C4[C@@H]5C[C@@](C)(C(=O)O)CC[C@]5(C)CC[C@@]4(C)[C@]3(C)CC[C@@H]12 | inactive
44 | CCc1nn(CCCN2CCN(c3cccc(Cl)c3)CC2)c(=O)n1CCOc1ccccc1 | inactive
45 | O=C1C=CCCC1 | inactive
46 | COC(=O)C[C@](O)(CCCC(C)(C)O)C(=O)O[C@@H]1C(OC)=CC23CCCN2CCc2cc4c(cc2[C@H]13)OCO4 (stereo not given in full) | inactive
47 | CN1C(C)(C)CCCC1(C)C | inactive
48 | COC(=O)C1=C(C)NC(C)=C(C(=O)OC)C1c1ccccc1[N+](=O)[O-] | inactive
49 | Oc1ccc(-c2ccc(O)cc2)cc1 | inactive
50 | CC(=O)O[C@H]1C[C@@H]2CC[C@@H]3[C@H](CC[C@@]4(C)[C@H]3C[C@H](N3CC[N+](C)(C)CC3)[C@@H]4OC(C)=O)[C@@]2(C)C[C@@H]1N1CC[N+](C)(C)CC1 | inactive
51 | CCC(O)C(C)(C)C (stereo not given) | inactive
52 | COC(=O)C(CN)c1c[nH]c2ccc(OC)cc12 (stereo not given) | inactive
53 | CC(C)CC(O)CC(C)C | inactive
54 | CCc1ccc(C)cc1 | inactive
55 | CC[N+](C)(CC)CCOC(=O)C(O)(c1ccccc1)C1CCCCC1 (stereo not given) | inactive
56 | CC(C)CNCC(C)C | inactive
57 | CCOC(=O)COc1ccc2c(C)c(CCN(CC)CC)c(=O)oc2c1Cl | inactive
